# Screens as filed in PubChem.
# An excerpt weighted towards active compounds, which were near 1.3% of everything screened.
# SRC1 inh: SRC1 coactivator transcriptional activity inhibitors, primary screen, cell-based, luminescence | Nuclear receptor coactivator 1 (Homo sapiens), Q15788 | HEK293 GAL4-SRC1 luciferase reporter | inhibition, % at 3.6 µM | actives 0.12% (n = 360,000) | AID 588354, 2011;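 active means inhibition above the campaign mean plus 3 SD, with each screening campaign given its own cutoff, cut at about 60% in these data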;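 further: 0% = DMSO treated cells and 100% = gossypol at 36 µM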
# LRH-1 inv ag: LRH-1 (NR5A2) inverse agonists, primary screen, cell-based, luminescence, HEK293T, StAR-luciferase reporter. actives 0.13% (n = 360,000). AID 602396, 2012. LRH-1 transfected, 24 h. inhibition, % at 3.6 µM;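 active means inhibition above the mean inhibition of all tested compounds plus 3 SD, cut at about 73% in these data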;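 further: 0% = DMSO wells and 100% = reporter-only cells lacking LRH-1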
# COUP-TFII inh: NR2F2 transcriptional activity inhibitors, primary screen, cell-based, luciferase reporter, HEK293T, luminescence. AID 686940, 2013. HEK293T NGFI-A luciferase reporter. actives 0.7% (n = 370,000). inhibition, % at 8.6 µM. COUP transcription factor 2 (Homo sapiens), P24468;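 active means inhibition above a per-plate cutoff, mean inhibition of test wells between control levels plus 3 SD, cut at about 38% in these data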;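 further: cells cotransfected with COUP-TFII expression vector driving the NGFI-A reporter; 0% = median of COUP-TF2 test wells and 100% = reporter-only cells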
# Gli-Sufu block: Gli-Sufu pathway antagonists, primary screen, luciferase luminescence, Sufu-KO-LIGHT cells, uHTS; Sufu-KO-LIGHT fibroblasts, Gli luciferase reporter luminescence; actives 0.74% (n = 340,000); inhibition, % at 5 µM; AID 588413, 2011;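 active means inhibition above about 55%, limit read from the data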;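 further: 0% = DMSO-treated cells and 100% = wells with medium but no cells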
# SRC3 inh: SRC3 coactivator transcriptional activity inhibitors, primary screen, cell-based, luminescence; HEK293 GAL4-SRC3 luciferase reporter; inhibition, % at 3.6 µM; Nuclear receptor coactivator 3 (Homo sapiens), Q9Y6Q9; actives 0.17% (n = 360,000); AID 588352, 2011;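 active means inhibition above a per-campaign cutoff, the mean of all compounds plus 3 SD, cut at about 60% in these data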;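 further: 0% = DMSO-treated cells and 100% = gossypol-treated cells at 36 µM; higher means less SRC3-driven luciferase light from the GAL4 reporter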
# NCOA2 inhibitor: inhibition of GAL4-SRC2 driven luciferase reporter, primary screen, SRC2 inhibitor project, cell-based, luminescence; Nuclear receptor coactivator 2 (Homo sapiens), Q15596; HEK293 GAL4-SRC2 luciferase reporter; inhibition, % at 9 µM; actives 0.17% (n = 370,000);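 active means inhibition above the mean inhibition of all tested compounds plus 3 SD, set per campaign, cut at about 52% in these data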;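 further: 0% = DMSO treated cells and 100% = cells given Gossypol at 36 µM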
# VP16 Luc counter: Gal4-VP16 luciferase reporter inhibitors, counter-screen for COUP-TFII antagonist project, cell-based, luminescence, HEK293; shares compounds with COUP-TFII inh; inhibition, % at 8.5 µM; actives 25% (n = 2,500); AID 687007, 2013; in the data active means inhibition above about 13%
# NR2F2 inh conf: NR2F2 transcriptional activity inhibitors, confirmation, cell-based, luciferase reporter, HEK293, triplicate. shares compounds with COUP-TFII inh. HEK293 NGFI-A luciferase reporter, luminescence. inhibition, % at 8.5 µM. actives 45% (n = 2,500);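 active means mean inhibition over three repeats above a set limit taken from the earlier primary screen, cut at about 38% in these data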;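 further: 100% = cells given the luciferase reporter alone without the COUP-TF2 vector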
# An asterisk follows results filed as active; / = no result given.
SMILES,SRC1 inh,LRH-1 inv ag,COUP-TFII inh,Gli-Sufu block,SRC3 inh,NCOA2 inhibitor,VP16 Luc counter,NR2F2 inh conf
CCCCC(=O)c1ccc(O)cc1O,-28,-7,103*,-3,9,-23,-10,4
CC(=O)Oc1c(Cl)cc(N(C(C)=O)S(=O)(=O)c2ccccc2)c2ccccc12,20,26,53*,6,26,30,28*,28
COc1ccc(-c2cc(-c3nnc(SCC(=O)Nc4ccc(-c5nc6ccc(C)cc6s5)cc4)n3N)[nH]n2)cc1,/,/,-53,/,/,-68,/,/
CN(Cc1ccc(OC(F)F)cc1)C(=O)c1cccc(S(=O)(=O)N2CCN(c3ccccc3)CC2)c1,9,28,67*,41,23,24,13*,55*
O=C(Nc1ncc([N+](=O)[O-])s1)c1ccc2c(c1)OCO2,-9,-58,33,18,2,44,/,/
Cc1cc2c(=Cc3ccc(N(C)C)cc3)c3ccccc3n2[n+]1C,53,76*,75*,83*,62,-41,12,63*
Cc1ccc(-c2nnn(CC(=O)N(Cc3cccs3)C(C(=O)NCC3CCCO3)c3ccco3)n2)o1 (stereo not drawn),-1,16,3,-8,12,17,/,/
COc1ccc(-c2cc(C3CCN(c4cc(Cl)nc(N)n4)CC3)[nH]n2)cc1,-4,17,17,23,5,20,/,/
COc1ccc(-c2csc(NC(=O)COc3ccc(N(C)S(=O)(=O)c4ccc(C)cc4)cc3)n2)cc1,-13,5,40*,50,23,18,-14,25
O=C(Nc1cccc(S(=O)(=O)N2CCCCC2)c1)c1ccc(OCC2CCCO2)cc1 (stereo not drawn),1,-5,20,-8,20,-21,/,/
COC(=O)N(C)c1nc2ccccc2s1,-44,-18,-35,3,-18,-30,/,/
COc1cc2c(cc1OC)CN1CCc3cc(OC)c(OC)cc3C1C2 (stereo not drawn),-15,16,-5,/,0,3,/,/
CCN1C=CC(=C2C(=O)c3ccccc3C2=O)C=C1,20,0,70*,59*,30,65*,31*,37
O=C(Nc1nc2cc3c(cc2s1)OCCO3)c1ccco1,0,11,69*,-15,11,59*,1,19
Cc1ccc(NC(=O)C(C)c2cccc(C(=O)c3ccccc3)c2)cc1O (stereo not drawn),4,28,48*,41,15,0,9,33
O=C(C1CCCN(c2ncnc3c2nc2n3CCCCC2)C1)N1CCN(c2ccc(Cl)cc2)CC1 (stereo not drawn),13,-12,25,-2,9,23,/,/
Nc1ccc(C(=O)C(=O)c2ccc(N)cc2)cc1,18,0,2,-1,-8,3,/,/
C=C(C)CC1(NC(C)c2ccccc2)CCCCC1 (stereo not drawn),-12,3,41*,37,9,-8,-11,-3
O=C1C(=C(c2ccccc2)N2CCOCC2)Cc2ccccc21,-9,14,39*,/,9,-145,40*,14
Nc1ccc(S(=O)(=O)N2CCc3ccccc32)cc1,-10,-7,12,-10,2,20,/,/
O=C(NC1CCCc2c1cnn2-c1ccccc1F)c1ccncc1 (stereo not drawn),24,38,63*,/,14,1,14*,49*
Cc1cc(C(C)(C)C)ccc1OCCCCN1CCCC1,3,-2,-2,-2,16,4,/,/
CCC[C@H]1[C@@H](OC(=O)N2CCCC2)CC[C@@]23CCCN2C(=O)CCC[C@@H]13,/,/,19,/,/,/,/,/
CC1CCN(C(=O)c2cccc(S(=O)(=O)N3CCN(c4ccccc4)CC3)c2)CC1,-5,13,9,-2,1,-12,/,/
COc1ccccc1NS(=O)(=O)c1cccc(-n2c(O)c(C=Nc3ccccc3C(=O)O)c3ccccc3c2=O)c1,11,17,39*,4,29,3,-9,46*
SMILES,SRC1 inh,LRH-1 inv ag,COUP-TFII inh,Gli-Sufu block,SRC3 inh,NCOA2 inhibitor,VP16 Luc counter,NR2F2 inh conf
O=C1C(=O)N(Cc2ccc(-c3ccccc3)cc2)c2ccc(OC(F)(F)F)cc21,/,/,-23,/,/,/,/,/
CCOc1cc(/C=C2\COc3ccccc3C2=O)cc(Br)c1OCC(=O)N(C)C,35,25,38*,14,42,57*,4,28
COc1ccc(N2CCN(CCCNC(=O)Cn3c(=O)c4cccn4c4cccnc43)CC2)c(OC)c1,/,/,-3,/,/,/,/,/
CN1CCN(c2ccc(NC(=O)N3CCc4ccccc43)cc2)CC1,57,35,62*,48,53,37,-11,63*
COc1ccc(Oc2nc(C)nc3c2oc2ccccc23)cc1,0,17,42*,-2,5,25,-1,12
CN(C)c1ccc(-c2ccnc3c2CC(C)(C(=O)NCc2ccco2)O3)cc1 (stereo not drawn),3,27,49*,/,-8,14,-10,12
Cc1ccc(C(=O)O/N=C(\N)c2ccccn2)cc1C,-34,-11,50*,42,-11,42,-70,-1
CC(=O)N1c2ccc(S(=O)(=O)N3CCC(C(=O)Nc4cccc(C)n4)CC3)cc2CC1C (stereo not drawn),15,52,54*,53,18,25,7,54*
O=C1C2C3C=CC(C3)C2C(=O)N1c1ccc(N2CCN(c3ccccn3)CC2)c([N+](=O)[O-])c1 (stereo not drawn),12,25,42*,14,28,5,1,25
CN(CCNC(=O)c1cc2c(=O)n(C)c3ccccc3c2n1C)Cc1ccccc1,3,-15,-4,2,6,-2,/,/
Cc1nn(Cc2ccccc2)c(C)c1NC(=O)CSc1nc(C2CC2)nc2c1cnn2-c1ccccc1,-10,10,-20,0,9,13,/,/
COC(=O)[C@]12C[C@H](CC(=O)NCCC(C)C)C(=O)N(Cc3ccco3)C1=C[C@H](C(C)(C)C)O[C@@H]2C,/,/,-10,/,/,-8,/,/
COc1nnc(-c2ccc(C)c(S(N)(=O)=O)c2)c2ccccc12,-1,4,1,6,3,-64,/,/
COc1cccc(N=Nc2ccc3cccnc3c2O)c1,-37,-8,21,-5,7,-107,/,/
